From PubChem BioAssay
Only some compounds are listed: those with a hit (about 6.8% of all), similar ones and a draw of the others.
KB-3-1 cytotox = kills parental KB-3-1 adenocarcinoma cells; KB-3-1 viability, CellTiter-Glo ATP luminescence, 72 h; Potency, µM (doses to about 46.1 µM), hits mostly cytotoxic; 1.4% of 400,000 active; AID 1347075; further: on the % scale 0 is the no-effect control and ±100 the full control effect; nearly all actives have a fitted effect of over 60% in size
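Cytotoxicity in the drug-sensitive parental line KB-3-1 was scored as loss of CellTiter-Glo luminescence following 72 h incubation with compound. Values come from curve fitting of normalized concentration-response data.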
SW480 rereplic = inducers of DNA re-replication in SW480 colon cancer cells | SW480 DNA re-replication, Hoechst DNA content imaging, 48 h | Potency, µM (highest dose often 46.1 µM), inactives show at the top dose re-replication activation, actives largely listed as activators | 1.8% of 340,000 active | AID 624297; further: % of control where 0% means no effect; nearly all actives have a fitted effect of over 55% in size
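Hoechst fluorescence of nuclei (405 nm excitation, 500-530 nm emission) measured by plate-scanning imager after 48 hr compound exposure at 37 C; re-replication scored as increased number of nuclei with elevated intensity.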
MCF10A rerep = DNA re-replication induction in MCF 10a cells; Potency, µM (doses to about 46.1 µM), without a hit: at the highest dose activity, positive = re-replication, most hits filed as activators; MCF 10A DNA re-replication, Hoechst nuclear intensity, 48 h; AID 624296; 2.9% of 350,000 active; further: % of control where 0% means no effect; nearly all actives have a fitted effect of over 50% in size
PINK1 expr mod = PINK1 expression modulation; Potency, µM (titrated, usually from 76.6 µM), for the others: at the highest dose activation (PINK1 increase), most hits filed as activators; 0.2% of 410,000 active; PINK1 immunofluorescence, high-content cytometry, 24 h; active means well fitted activation curve with a large enough effect; inconclusive means small, poorly fitted or top-dose-only effect; cell line not stated here; further: % of control where 0% means no effect; nearly all actives have a fitted effect of over 65% in size
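PINK1 protein, normally rapidly degraded, was detected by immunofluorescence after 24 hour compound treatment of a stable cell line. Titration data (5 concentrations) came from laser-scanning cytometry, with CCCP-treated wells as controls.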
KB-V1 MDR tox = kills drug-selected multidrug resistant KB-V1 cells | KB-V1 MDR cells viability, CellTiter-Glo, 72 h | Potency, µM (series often up to 46.1 µM), hits mostly cytotoxic | 3.4% of 400,000 active; further: on the % scale 0 is the no-effect control and ±100 the full control effect; nearly all actives have a fitted effect of over 60% in size
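Potencies derive from concentration-effect curves fitted to normalized luminescence (CellTiter-Glo) of KB-V1 cells treated for 72 h at 37 degrees C in phenol-red-free DMEM containing 10% FBS.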
PTAP TSG101 blk = blocks PTAP/TSG101 interaction to inhibit HIV-1 budding | Q99816 | 340,000 tested, under 10 active | Fluorescence polarization, FITC-PTAP peptide / Tsg101 binding | AID 493005 | Potency, µM (titrated, usually from 115 µM), for inactives: at the highest dose activity change, negative = inhibition, most hits filed as inhibitors; active means well fitted inhibition curve with a large enough effect in the main read-out, with a control signal flat, not every such curve was filed as active; inconclusive means small, poorly fitted or top-dose-only effect, or effect the other way, or a change in a side signal; inactive means no such curve, though single readings can be large or run the other way; further: % of control where 0% means no effect
Target sequence (Q99816 whole entry, looked up): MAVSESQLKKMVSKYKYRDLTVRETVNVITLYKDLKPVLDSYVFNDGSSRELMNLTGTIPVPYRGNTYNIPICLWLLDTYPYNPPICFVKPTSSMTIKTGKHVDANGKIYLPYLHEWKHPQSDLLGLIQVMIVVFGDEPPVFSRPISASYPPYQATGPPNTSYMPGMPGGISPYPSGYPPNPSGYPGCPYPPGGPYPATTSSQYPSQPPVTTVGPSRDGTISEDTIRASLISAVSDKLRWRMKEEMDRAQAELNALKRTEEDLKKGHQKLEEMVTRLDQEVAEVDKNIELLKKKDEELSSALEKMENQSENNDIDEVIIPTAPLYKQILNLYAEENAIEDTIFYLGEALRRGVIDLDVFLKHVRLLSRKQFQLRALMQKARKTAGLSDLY
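Fluorescence polarization binding of Tsg101 binding domain (10 uM final) to FITC-labeled PTAP peptide (50 nM final) in HEPES pH 7.5 buffer with NaCl, Tween 20, EDTA, TCEP. Compounds added before peptide; binding 20 min at RT.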
An asterisk follows results filed as active; i = inactive; ? = inconclusive; · = no result given; [ ] = another dose, or the depositor's remark. Unless noted, the call rests on the fitted dose curve; in most records, active means well fitted curve in the direction sought with a large enough effect; inconclusive means small, poorly fitted or top-dose-only effect, or another doubt; inactive means no such curve, though single readings can be large; an effect the other way counts as inactive or inconclusive. Potency means the concentration at half of the fitted maximal effect.

SMILES	KB-3-1 cytotox	SW480 rereplic	MCF10A rerep	PINK1 expr mod	KB-V1 MDR tox	PTAP TSG101 blk
NC(=S)N/N=C/c1ccc(-c2ccc(Cl)c(Cl)c2)o1	i	4%	?	-1%	i	0%
COc1cc2ccccc2cc1C(=O)N1CCc2ccccc21	?	?	16µM*	4%	i	-2%
CCN(CC)C(=O)c1sc2c(c1C)c(=O)n(-c1ccc(C)c(C)c1)c(=O)n2Cc1cccc(Cl)c1	i	·	·	4%	i	·
CCC(c1nnnn1-c1ccc2c(c1)OCCO2)N1CCN(c2ccccc2)CC1 (stereo not drawn)	?	·	·	0%	i	·
Cc1ccc(NC(=O)C(=O)NCC2CCCN2S(=O)(=O)c2cccs2)cc1C (stereo not drawn)	?	-2%	24%	0%	?	-2%
COc1ccccc1C1c2ccc3ccccc3c2Oc2ncn(CCCO)c(=N)c21 (stereo not drawn)	i	130%	?	-1%	i	-6%
Oc1ccc(Br)cc1-c1cc(-c2ccc(Cl)cc2)n[nH]1	18µM*	15µM*	15µM*	?	10µM*	-1%
CCOC(=O)c1cc(-c2ccccc2)n(CCC(=O)N2CCN(c3ccc(OC)cc3)CC2)c1C	i	4%	26µM*	0%	?	-2%
COc1ccccc1NC(=O)C1=C(C)Nc2c(C(=O)Nc3ccc(C)cc3)cnn2C1c1cccc(OC)c1OC (stereo not drawn)	·	·	·	13%	·	·
Clc1ccc2nc(N3CCNCC3)nc(-c3ccccc3)c2c1	?	11µM*	?	-2%	18µM*	-1%
C(=C\c1ccnc2ccccc12)/c1ccc2ccccc2n1	i	·	·	·	?	·
CCOc1cc(/C=N/Nc2nnc(C)n2N)ccc1OC(C)=O	i	18%	18µM*	0%	i	-7%
Cc1ccc(CSc2nc3ccncc3[nH]2)cc1	12µM*	-14%	1%	2%	i	-4%
CCn1c(SCC(=O)NCCc2ccccc2)nnc1-c1cccs1	i	-10%	1%	-4%	21µM*	-1%
CCN(CC)C1CCN(C(=O)c2cnn(-c3nccc(-c4ccco4)n3)c2C(C)C)C1 (stereo not drawn)	·	·	·	0%	·	·
CC1(C(=O)NCc2ccccc2)CN(S(C)(=O)=O)CC(=O)N1C1CCN(Cc2ccccc2)CC1 (stereo not drawn)	i	·	·	·	i	·
Cc1ccc(C(=O)N/C(=C/c2ccc(-c3ccc([N+](=O)[O-])cc3)o2)C(=O)NCCCN(C)C)cc1	i	23µM*	?	-3%	i	1%
CS(=O)(=O)N1CCN(C(=O)C(Sc2ccccc2)c2ccccc2)CC1 (stereo not drawn)	i	3%	-11%	-2%[38.3 µM]	i	-3%
Cc1cc(=O)n2nc(N3CCC(C(=O)Nc4ccc(C(C)C)cc4)CC3)sc2n1	?	·	·	2%	i	·
COc1ccccc1-c1ccc(Nc2cccc(C(C)=O)c2)nn1	i	8%	16%	-4%[38.3 µM]	13µM*	-14%
COc1cc(C2c3cc4c(cc3OC(NNC(N)=S)C2C)OCO4)cc(OC)c1OC (stereo not drawn)	1µM*	2.6µM*	1.5µM*	2%	?	-1%
Cc1ccc(S(=O)(=O)N(C)C)cc1NC(=O)C(C)N(C)CCOc1ccc(Cl)cc1 (stereo not drawn)	i	?	18µM*	0%	?	-2%
Cc1cccc(CNC(=O)c2cnn(-c3ncc(C)c(-c4ccc(F)cc4)n3)c2C)n1	·	·	·	0%	·	·
COc1ccc(-c2ccc(-c3nc4c(c(=O)[nH]c(=O)n4Cc4ccccc4)n3C)o2)c([N+](=O)[O-])c1	?	8%	7%	5%	i	0%
O=C(CC(C(=O)O)n1ccnc1)c1ccc(Cl)cc1 (stereo not drawn)	i	·	·	0%	i	·
SMILES	KB-3-1 cytotox	SW480 rereplic	MCF10A rerep	PINK1 expr mod	KB-V1 MDR tox	PTAP TSG101 blk
COc1ccc2c(c1)c(CC(=O)Nc1ccccc1OC)c(C)n2C(=O)c1ccc(Cl)cc1	?	0%	16µM*	1%	?	-6%
Cc1ccc(C(OCC(O)CNCc2ccc(F)cc2)c2ccccc2)cc1 (stereo not drawn)	?	5.2µM*	2.6µM*	-1%	i	-5%
COc1ccc(-c2nc(CCNC(=O)c3c(F)cccc3Cl)cs2)cc1	·	·	·	0%	·	·
COc1ccc(N=C2C(=O)Nc3ccccc32)cc1	i	?	23%	-4%[38.3 µM]	i	-15%
Cc1ccc2c(c1)c1c3n2CCN(C(=O)c2ccc(C(F)(F)F)cc2)C3CCC1 (stereo not drawn)	?	·	·	0%	?	·
COC(=O)c1ccc(C(=O)OC)c(NC(=S)N2CCN(c3cccc(Cl)c3)CC2)c1	i	-2%	11%	-3%	16µM*	0%
COc1ccc(N2CCN(C(=O)Cc3c(C(=O)O)c(C)cn3C)CC2)cc1	i	·	·	0%	i	·
CN(C)c1cccc(-c2cc(N3CCC(C(N)=O)CC3)ncn2)c1	?	·	·	·	i	·
CCNc1ncc2nc(CCc3ccccc3)c(=O)n(-c3ccccc3)c2n1	·	·	·	3%	·	·
CSc1cccc(NC(=O)C2CCCN(c3ncnc4c3nc3n4CCCCC3)C2)c1 (stereo not drawn)	?	2%	10%	2%	15µM*	0%
Cc1ccc(C(=O)NCCc2nnc3n2CCN(Cc2ccnc4ccccc24)CC3)c(C)c1	·	·	·	-1%	·	·
O=C(Nc1cccc(N2C(=O)C3C4C=CC(C4)C3C2=O)c1)c1cccs1 (stereo not drawn)	i	-4%	0.82µM*	0%	i	0%
CC(=O)N1CCc2c(sc3c2c(=O)n(CCc2ccccc2)c(=O)n3Cc2cccc(C)c2)C1	i	·	·	0%	i	·
CCN(CC(=O)Nc1ccccc1OC)C(=O)c1ccc2[nH]c3c(c2c1)CC(C)CC3 (stereo not drawn)	?	-9%	18µM*	2%	i	-2%
Cn1cc(C(=O)c2ccc(Cl)cc2Cl)cc1C(=O)N/N=C(\N)COc1ccc(Cl)cc1Cl	18µM*	9.2µM*	?	3%	?	-5%
O=C(c1c(F)cccc1F)N(Cc1cccs1)C1CCCC1	i	1%	20%	-1%	i	-5%
Cc1ccc(C(=O)Cn2c(=N)n(CCN3CCOCC3)c3ccccc32)cc1	i	-10%	-8%	0%	i	-5%
CC(=O)Nc1nn(CC(C)C)c2nc3ccc(C)cc3cc12	i	·	·	6%	i	·
CC(=NO)C1CCC2C3CCC4=CC(=NO)CCC4(C)C3C(O)CC12C (stereo not drawn)	?	0%	19%	-4%	21µM*	-3%
O=C1OCCN1C(=O)[C@H]1[C@H](c2ccc(Cl)cc2)C(c2ccc(F)cc2)=NN1c1ccccc1	?	?	3.7µM*	3%	?	5%
Cc1cccc(-c2nc3cc(NC(=O)C4CCCO4)ccc3o2)c1 (stereo not drawn)	i	-59%	-56%	-1%	13µM*	-4%
